# Rows were chosen to be rich in hits. Some 5.2% of all compounds tested hit in one or more screens of this group.
# PostGolgi ctrl: growth inhibition of yeast control strain, primary screen, counter-screen for post-Golgi transport modulator project; efflux-deficient yeast background strain, growth absorbance A615, 16 h; inhibition, % at 10 µM; 98,000 compounds, 5% hits
# EphB4 antag: EphB4-ephrin-B2 interaction antagonists, primary screen, biochemical, TNYL-RAW peptide probe, fluorescence polarization. AID 720, 2007. EphB4 LBD / TNYL-RAW-Alexa532 peptide. 97,000 compounds, 0.15% hits. Ephrin type-B receptor 4 (Homo sapiens), P54760. inhibition, % at 7 µM;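 active = inhibition above the screen-wide mean inhibition plus 3 SD, cut at about 15% in these data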;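 note: 0% = DMSO wells and 100% = excess unlabeled TNYL-RAW peptide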
# Target sequence (P54760 whole entry, looked up, the tested form may be a part): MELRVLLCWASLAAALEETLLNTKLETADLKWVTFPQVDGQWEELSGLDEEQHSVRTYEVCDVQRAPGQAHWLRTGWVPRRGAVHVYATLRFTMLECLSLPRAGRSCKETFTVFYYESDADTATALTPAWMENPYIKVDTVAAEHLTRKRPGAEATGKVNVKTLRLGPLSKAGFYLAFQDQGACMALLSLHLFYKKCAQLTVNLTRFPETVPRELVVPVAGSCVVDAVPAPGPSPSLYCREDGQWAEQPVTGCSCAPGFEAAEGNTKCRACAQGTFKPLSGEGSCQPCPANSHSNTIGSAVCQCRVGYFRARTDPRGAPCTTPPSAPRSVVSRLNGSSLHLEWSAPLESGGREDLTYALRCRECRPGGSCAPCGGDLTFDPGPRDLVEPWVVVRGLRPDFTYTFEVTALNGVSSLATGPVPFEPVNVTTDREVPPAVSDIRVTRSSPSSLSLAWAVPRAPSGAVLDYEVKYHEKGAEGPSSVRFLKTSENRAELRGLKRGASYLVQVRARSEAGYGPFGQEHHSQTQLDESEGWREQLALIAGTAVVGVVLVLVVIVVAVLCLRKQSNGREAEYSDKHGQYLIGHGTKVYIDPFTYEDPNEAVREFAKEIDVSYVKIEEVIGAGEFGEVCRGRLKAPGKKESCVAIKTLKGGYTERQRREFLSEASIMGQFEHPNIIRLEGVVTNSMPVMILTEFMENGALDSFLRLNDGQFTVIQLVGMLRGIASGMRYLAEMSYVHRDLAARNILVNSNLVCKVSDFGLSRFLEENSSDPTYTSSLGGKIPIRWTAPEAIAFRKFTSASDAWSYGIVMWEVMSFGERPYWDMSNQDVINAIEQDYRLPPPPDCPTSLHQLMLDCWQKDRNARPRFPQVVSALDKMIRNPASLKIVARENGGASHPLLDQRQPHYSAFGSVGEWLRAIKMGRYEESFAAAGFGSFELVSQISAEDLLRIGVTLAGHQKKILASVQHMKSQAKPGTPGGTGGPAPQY
# PostGolgi yeast: phenotypic screen on post-Golgi transport, primary screen. post-Golgi transport phenotypic cell assay. inhibition, % at 10 µM. 98,000 compounds, 0.9% hits;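 note: yeast cells grown in 1536-well plates; yeast grown about 18 h at 30C before absorbance read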
# Candida biofilm: clotrimazole potentiators killing Candida biofilms, primary screen, with clotrimazole, Alamar Blue; C. albicans biofilm + clotrimazole; inhibition, % at 6 µM; 85,000 compounds, 0.14% hits; AID 834, 2007;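 active = inhibition above 20%; inactive = inhibition below 20%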;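 note: preformed 24 hr biofilms exposed to compound for 48 hr; 0% = biofilm without compound and 100% = blank killed by clotrimazole plus chlorhexidine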
# Starred values were filed as active, the others as inactive; / = no result given. Cut-off read from the data, not from the text of the source, unless noted: active = inhibition above about 30%; inactive = the rest.
SMILES,PostGolgi ctrl,EphB4 antag,PostGolgi yeast,Candida biofilm
CCN(CC(O)Cn1c2ccccc2c2ccccc21)S(=O)(=O)c1ccc(F)cc1 (stereo not drawn),50*,6,4,1
COc1ccc(CCCc2nnc(SCC(=O)Nc3nccs3)n2C)cc1C,45*,-2,-9,5
O=C1CC(C(=O)NCc2ccccc2)N=C(N2CCCCC2)N1 (stereo not drawn),8,1,-11,7
Cn1c(SCc2ccccn2)nnc1-c1ccncc1,1,/,1,0
CCOC(=O)C1CCCN(C(=S)Nc2ccc(C)cc2C)C1 (stereo not drawn),12,2,4,/
C=CCSc1nnc2c(n1)OC(c1cccnc1)Nc1ccccc1-2 (stereo not drawn),-2,-4,-4,5
COc1ccc(S(=O)(=O)NCCN2CCOCC2)c2ccccc12,11,-4,22,1
COc1ccc(OCC(=O)Nc2cccc(-c3nc4ccccc4[nH]3)c2)cc1,17,-4,-5,/
COc1cccc2c1N1C(=O)c3c(C(=O)O)cccc3C1CC2(C)C (stereo not drawn),5,-7,-4,7
Cc1c(NC(=O)CSc2nnc(C(C)Oc3ccc(Cl)cc3)n2-c2ccccc2)c(=O)n(-c2ccccc2)n1C (stereo not drawn),32*,-4,3,/
O=C(CCn1c(=O)oc2ccccc21)N1CCN(C(c2ccccc2)c2ccccc2)CC1,36*,6,5,-3
CC(C)CNC(=S)NC1CC2CCCC(C1)N2Cc1cccs1 (stereo not drawn),11,-14,-1,/
COc1ccc(OC)c(NC(=O)CN2CCC(C(=O)c3ccc(C)cc3)CC2)c1,35*,-1,-2,10
NC(=O)c1cc(Cc2ccccc2)sc1NC(=O)c1ccco1,45*,/,9,1
Cc1ccc(-c2csc3nnc(SCC(=O)Nc4nsc(-c5ccccc5)n4)n23)cc1,41*,-4,10,9
COC(=O)c1cc(NC(=O)Cn2c(=O)cnc3ccccc32)cc(C(=O)OC)c1,8,6,-7,-5
CC1CC(C)CN(S(=O)(=O)c2ccc(C(=O)Nc3nnc(-c4cccs4)o3)cc2)C1 (stereo not drawn),23,-1,-2,7
O=S(=O)(c1ccccc1)c1nc(-c2ccco2)oc1N1CCCCCC1,42*,4,-8,-1
CC1CCN(C(=O)Nc2cccc(NC(=O)N3CCC(C)CC3)c2)CC1,30*,1,-2,1
Cn1c(SCC(=O)N2CCCc3ccccc32)nnc1-c1c[nH]c2ccccc12,-2,13,10,/
O=c1c2cc3c(cc2[nH]c(=S)n1CCN1CCOCC1)OCO3,36*,1,-1,-7
O=C(Nc1cccc(-c2cn3cccnc3n2)c1)c1ccco1,21,2,-23,2
O=C1OC(c2ccc(Cl)cc2)/C(=C(/O)c2ccccc2)C1=O (stereo not drawn),1,6,8,12
CCOc1cc(-c2c(C#N)c(N)nc3c2CCCC3C)ccc1O (stereo not drawn),38*,0,11,-3
O=C(NNC(=O)C1CCCCC1)C(=O)NC1CCCCC1,1,16*,5,/
SMILES,PostGolgi ctrl,EphB4 antag,PostGolgi yeast,Candida biofilm
Cc1ccc2c(c1)N(CC(=O)NC1CCCc3ccccc31)C(=O)CO2 (stereo not drawn),34*,1,-2,8
Brc1ccc(Oc2ncc(CN3CCOCC3)s2)cc1,7,1,28,/
CCC1CCCCN1C(=O)CSc1nnc(-c2c[nH]c3ccccc23)o1 (stereo not drawn),13,6,-19,2
CC1(C)SC2[C@H](NC(=O)C(NC(=O)N3CCNC3=O)c3ccccc3)C(=O)N2C1C(=O)O (stereo partly drawn),/,/,/,10
C=CCOc1ccc2c(c1)C(=NO)c1cc(OCC=C)ccc1-2,9,-2,-1,3
CCN(CC)c1ccc2cc(-c3nnc(-c4ccncc4)o3)c(=O)oc2c1,51*,5,-1,/
Cc1cccc(N(CC(O)CON=C2c3ccccc3-c3ccccc32)S(C)(=O)=O)c1 (stereo not drawn),41*,9,-4,-2
COc1ccc(CN(C(=O)CSc2nnc(-c3ccc(F)cc3)o2)c2ccc(F)cc2)cc1,38*,/,5,1
Cc1ccccc1-c1cc(C(=O)Nc2sc(C)c(C)c2C(N)=O)c2ccccc2n1,39*,-2,13,/
O=C(Nc1cc(C(F)(F)F)ccc1Cl)C1CCN(c2nnc(-n3cccc3)s2)CC1,39*,/,6,2
COc1ccc2c(=O)c3c(=O)n(Cc4ccco4)c(C(C)C)nc3oc2c1,/,10,/,3
CCOC(=O)N1CCN(C(=O)Cn2nc(-c3ccc(Cl)cc3)ccc2=O)CC1,-1,2,-5,/
CC(C)NC(=O)C(=O)NC1CCCCCC1,6,-1,-7,7
O=S(=O)(C=C(c1ccccc1)c1ccccc1)c1ccccc1,36*,-5,-5,/
CC1CCC2C(C1)c1sc(=O)[nH]c1SC2(C)C (stereo not drawn),66*,-2,5,5
O=C(O)CCCC(=O)Nc1cccc(-c2nc3ccccc3[nH]2)c1,31*,5,2,-1
O=C(c1ccc(Cl)cc1)c1oc2ccccc2c1CS(=O)c1ccccc1 (stereo not drawn),49*,-9,-4,/
CCOc1ccc(-c2nn(-c3ccccc3)cc2/C=C(\C#N)S(=O)(=O)c2ccccc2)cc1C,5,-8,-7,/
COc1ccc(-c2nn(C)c(=O)c3ccccc23)cc1CNS(C)(=O)=O,42*,8,0,-3
O=C(C1CCCCC1)N(Cc1nc2sc3c(c2c(=O)[nH]1)CCCC3)Cc1cccs1,24,4,3,5
CCOc1ccc(C2N(c3ccc(F)cc3)C(=O)C3CCCN32)cc1OC (stereo not drawn),5,6,-10,-4
S=C(Nc1ccccc1)N1CCn2c1nc1ccccc12,38*,1,6,16
CC(C)(C)N1CC2([N+](=O)[O-])CN(C(C)(C)C)CC([N+](=O)[O-])(C1)C2,-2,-7,0,3
Cc1sc(NC(=O)c2ccc(OCC(C)C)cc2)c(C(N)=O)c1-c1ccc(Cl)cc1Cl,6,-7,8,/
O=C(CSc1nn(-c2ccccc2)c(=S)s1)Nn1cnnc1,35*,/,-7,12
SMILES,PostGolgi ctrl,EphB4 antag,PostGolgi yeast,Candida biofilm
O=C(CN(C(=O)CSc1nc2ccccc2o1)c1cccc(F)c1)NC1CCCCC1,7,0,2,/
O=C(COc1ccccc1)N1CCN(c2ncnc3c2cnn3-c2ccccc2)CC1,7,-5,9,2
CCn1c2ccccc2c2cc(/C=N/n3cnnc3)ccc21,42*,-6,10,8
CC(C)Oc1ccc(C2CNC(=O)C2)cc1 (stereo not drawn),33*,/,-5,2
Clc1ccc(C(c2nnnn2C2CCCC2)N2CCN(Cc3ccncc3)CC2)cc1 (stereo not drawn),5,4,11,/
Oc1ccc(Br)cc1-c1nc2cnccn2c1NC1CCCC1,63*,/,6,7
COc1cccc(NS(=O)(=O)c2cc(C)sc2C)c1,18,-1,-1,7
C=CCN1C(=O)N(/C=C/C)c2cccc3cccc1c23,30*,9,4,0
O=C(CNS(=O)(=O)c1cccs1)N1CCc2ccccc2C1,10,4,4,4
